Laboratory results taken from PubChem BioAssay (NCI).
About 79,000 compounds went through this panel and 15% of them were active in at least one assay; those are over-represented in the sample as a whole. Calls of active or inactive are those of the source. No stated cut-off is given here; in the data, active means growth inhibition above about 70%; inactive means the rest.

Legend:
[1] = NCI Yeast Anticancer Drug Screen. Data for the wt1 strain (AID 149);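 further: 0% = growth of vehicle-treated wt1 cultures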; conditions: S. cerevisiae wt1 strain (SPY 50644) growth inhibition, active compounds read high
Procedure, shortened: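 Growth inhibition read against vehicle controls after compound exposure of the wt1 yeast strain.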

[2] = NCI Yeast Anticancer Drug Screen. Data for the mgt1 strain (AID 153); conditions: S. cerevisiae mgt1 mutant growth inhibition, active compounds read high
Procedure, shortened: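 mgt1 strain exposed; growth vs vehicle control recorded as inhibition.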

[3] = NCI Yeast Anticancer Drug Screen. Data for the rad50 strain (AID 155);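 further: 0% = growth of vehicle-only cultures of the same strain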; conditions: S. cerevisiae rad50 strain growth inhibition, active compounds read high
Procedure, shortened: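 Readout: growth inhibition relative to vehicle-treated cultures. Compound exposure was carried out in a genetically defined yeast strain deficient in DNA damage repair.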

[4] = NCI Yeast Anticancer Drug Screen. Data for the mec2-1 strain (AID 157); conditions: S. cerevisiae mec2-1 strain, active compounds read high
Procedure, shortened: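 Vehicle-treated cultures served as reference for growth inhibition of compound-exposed mec2-1 yeast.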

[5] = NCI Yeast Anticancer Drug Screen. Data for the rad14 strain (AID 159);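 further: 0% = growth of vehicle-treated control cultures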; conditions: S. cerevisiae rad14 strain growth inhibition, active compounds read high
Procedure, shortened: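 Growth inhibition vs vehicle controls; genetically altered yeast strain (DNA damage repair defect) treated with test compounds.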

[6] = NCI Yeast Anticancer Drug Screen. Data for the sgs1 mgt1 strain (AID 161);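 further: 0% = growth of cultures given vehicle only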; conditions: S. cerevisiae sgs1 mgt1 strain, active compounds read high
Procedure, shortened: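 Test agents were incubated with a DNA-repair-mutant yeast strain. Growth was then read and compared against vehicle-treated controls.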

[7] = NCI Yeast Anticancer Drug Screen. Data for the CLN2oe strain (AID 163);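 further: 0% = growth of vehicle-only control cultures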; conditions: S. cerevisiae CLN2oe strain, active compounds read high
Procedure, shortened: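 Inhibition relative to vehicle-treated yeast is reported. Cells: strain with genetic alteration in cell-cycle control, grown with compound.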

[8] = NCI Yeast Anticancer Drug Screen. Data for the bub3 strain (AID 167); conditions: S. cerevisiae bub3 mutant strain, active compounds read high
Procedure, shortened: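 Readout: yeast growth inhibition, expressed relative to vehicle-only wells. The test organism is a mutant strain from a panel with lesions in DNA repair or checkpoint genes.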

[9] = NCI Yeast Anticancer Drug Screen. Data for the wt2 strain (AID 169);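 further: 0% = growth of vehicle-treated yeast cultures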; conditions: S. cerevisiae wt2 strain growth inhibition, active compounds read high
Procedure, shortened: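 Inhibition of yeast growth was determined after compound treatment, normalised to controls receiving only vehicle.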

[10] = NCI Yeast Anticancer Drug Screen. Data for the mlh1 strain (AID 171);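 further: 0% = growth of vehicle-treated control cultures of the same strain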; conditions: S. cerevisiae mlh1 strain growth inhibition, active compounds read high
Procedure, shortened: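 Vehicle-normalised growth inhibition of a repair- or checkpoint-altered yeast strain following compound treatment.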

[11] = NCI Yeast Anticancer Drug Screen. Data for the sgs1 strain (AID 173);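 further: 0% = growth of vehicle-only control cultures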; conditions: S. cerevisiae sgs1 mutant, active compounds read high
Procedure, shortened: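 Screen format: yeast with repair or checkpoint alterations, compound exposure, growth read relative to vehicle.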

[12] = NCI Yeast Anticancer Drug Screen. Data for the mlh1 rad18 strain (AID 175); conditions: S. cerevisiae mlh1 rad18 strain growth inhibition, active compounds read high
Procedure, shortened: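 Vehicle-treated cultures served as the reference for growth inhibition in a yeast strain carrying DNA damage repair alterations exposed to each compound.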

[13] = NCI Yeast Anticancer Drug Screen. Data for the rad18 strain (AID 177); conditions: S. cerevisiae rad18 mutant growth inhibition, active compounds read high
Procedure, shortened: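 Test articles were incubated with altered yeast defective in DNA damage repair. Results are given as inhibition of growth versus vehicle.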

[14] = at 5.0 µM (retest, dose inferred, filed as 0.5)
[15] = at 50.0 µM (retest, dose inferred, filed as 5.0)

Measured: growth inhibition

S=c1[nH]nc(Cc2ccccc2)c(=S)[nH]1
inactive: [1]; at 1.2 µM -47% | [1]; at 3.7 µM -14% | [1]; at 11.0 µM 30% | [2]; at 1.2 µM 23% | [2]; at 3.7 µM 47% | [3]; at 1.2 µM -17% | [3]; at 3.7 µM -6% | [3]; [14] 63% | [3]; at 11.0 µM 36% | [3]; [15] 55% | [4]; at 1.2 µM -8% | [4]; at 3.7 µM -6% | [4]; [14] 7% | [4]; at 11.0 µM 29% | [4]; at 50.0 µM 64.2% | [5]; at 1.2 µM -3% | [5]; at 3.7 µM 26% | [5]; at 11.0 µM 69% | [6]; [14] 41% | [7]; at 1.2 µM 26% | [7]; at 3.7 µM 25% | [7]; at 11.0 µM 35% | [8]; at 1.2 µM 16% | [8]; at 3.7 µM 21% | [8]; [14] 46% | [8]; at 11.0 µM 51% | [9]; at 1.2 µM -40% | [9]; at 3.7 µM -1% | [9]; at 11.0 µM 62% | [10]; at 1.2 µM 14% | [10]; at 3.7 µM 34% | [11]; at 1.2 µM 2% | [11]; at 3.7 µM 10% | [11]; at 11.0 µM 64% | [12]; [14] 53% | [12]; [15] 60% | [13]; at 1.2 µM 9% | [13]; at 3.7 µM 3% | [13]; at 11.0 µM 42%
active: [1]; at 33.0 µM 92% | [1]; at 100.0 µM 97% | [2]; at 11.0 µM 83% | [2]; at 33.0 µM 97% | [2]; at 100.0 µM 97% | [3]; at 33.0 µM 89% | [3]; at 50.0 µM 72.6% | [3]; at 100.0 µM 95% | [4]; at 33.0 µM 91% | [4]; [15] 75% | [4]; at 100.0 µM 96% | [5]; at 33.0 µM 94% | [5]; at 100.0 µM 97% | [6]; [15] 83% | [6]; at 50.0 µM 86.3% | [7]; at 33.0 µM 91% | [7]; at 100.0 µM 96% | [8]; at 33.0 µM 94% | [8]; [15] 79% | [8]; at 50.0 µM 71.2% | [8]; at 100.0 µM 97% | [9]; at 33.0 µM 94% | [9]; at 100.0 µM 95% | [10]; at 11.0 µM 77% | [10]; at 33.0 µM 96% | [10]; at 100.0 µM 96% | [11]; at 33.0 µM 95% | [11]; at 100.0 µM 97% | [12]; at 50.0 µM 75.2% | [13]; at 33.0 µM 94% | [13]; at 100.0 µM 97%
